From PubChem BioAssay AID1159606 (Sanford-Burnham Center for Chemical Genomics, 2016)
About 7,300 (2%) of roughly 360,000 compounds were called active. This excerpt belongs to a sample that is enriched for actives. A number with no mark means an inactive call. Rule as the data show it: active = inhibition above about 50%; inactive = the rest.

assay: blockers of TWEAK-induced Fn14 reporter activity – luciferase reporter cells, uHTS, primary screen (AID 1159606); conditions: TWEAK-stimulated Fn14 reporter cells, luciferase luminescence, 8 h; at 10 µM; stronger effect = higher value

**Q.** For `CC(C)C(NC(=O)C1CCC(C(C)(C)C)CC1)C(=O)NCCCN1CCCCC1` (centres undefined), which inhibition is on record?
**A.** -11.2%

**Q.** For `O=C1NNC(c2ccccc2)=N/C1=C\c1ccc(Cl)cc1`, which inhibition is on record?
**A.** 16.8%

**Q.** Which inhibition does the source give for `CCOC(=O)C1=C(NC(=S)NC(=O)c2ccccc2)c2ccccc2CC1(C)C` here?
**A.** 4.16%

**Q.** For `COc1ccccc1CN1CCNC(=O)C1CC(=O)N(C)CC1CCOCC1` (centres undefined), which inhibition is on record?
**A.** 1.59%

**Q.** For `Cc1ccc(-c2nnn(CC(=O)N(Cc3ccco3)C(C(=O)NC(C)(C)C)c3ccncc3)n2)o1` (centres undefined), which inhibition is on record?
**A.** -9.3%

**Q.** Which inhibition does the source give for `COc1ccc(NC(=S)SC)cc1OC` here?
**A.** 68.3% (active)

**Q.** With `CCOc1ccc(NS(=O)(=O)c2ccc(C(=O)NC3CCN(Cc4ccccc4)CC3)cc2)cc1` as the compound, how does the inhibition read?
**A.** 10.7%

**Q.** For `Cc1ccnc(N2C(=O)c3ccc([N+](=O)[O-])cc3C2=O)c1`, which inhibition is on record?
**A.** 5.4%

**Q.** With `O=C(NC1CCCC1)C1c2ccccc2OCC(=O)N1CC(F)(F)F` (centres undefined) as the compound, how does the inhibition read?
**A.** 1.42%

**Q.** With `CC1(C(=O)NCc2cccc3ccccc23)CCN1Cc1ccc(-c2ccccc2)o1` (centres undefined) as the compound, how does the inhibition read?
**A.** 7.77%

**Q.** For `CC1=NN(/C(=N\c2nnc(C)s2)Nc2ccccc2)[C@H](c2ccc(C)cc2)S1`, which inhibition is on record?
**A.** -7.27%

**Q.** For `COc1cc(/C=N/Nc2ccc(C)cc2)cc(Br)c1O`, which inhibition is on record?
**A.** 4.13%

**Q.** Which inhibition does the source give for `Cc1cc(C)cc(C(=O)OCC(=O)NCCNC(=O)COC(=O)c2cc(C)cc(C)c2)c1` here?
**A.** -2.52%

**Q.** For `CC1CCCC(C)N1C(=O)COC(=O)c1ccccc1C(=O)c1ccccc1` (centres undefined), which inhibition is on record?
**A.** 3.29%

**Q.** For `CC(C)C[C@H](CO)Nc1nc(N(C)c2cccc(Cl)c2)c2ncn(C(C)C)c2n1`, which inhibition is on record?
**A.** -0.23%

**Q.** Which inhibition does the source give for `CN1OC[C@@H]2CN(S(=O)(=O)c3cccc(C(F)(F)F)c3)[C@H](c3ccc(-c4cc5ccccc5o4)cc3)C[C@@H]21` here?
**A.** 62.2% (active)

**Q.** For `Cc1ccc(C)c(N2CCN(C(=O)CCCCn3c(=O)[nH]c4ccccc4c3=O)CC2)c1`, which inhibition is on record?
**A.** 50.3% (active)

**Q.** Which inhibition does the source give for `COc1ccc(CNC(=O)CN2C(=O)c3ccccc3S2(=O)=O)cc1` here?
**A.** 8.55%

**Q.** Which inhibition does the source give for `O=C(CC1SC(N2CCCC2)=NC1=O)Nc1ccc(C(=O)NCCc2ccc(F)cc2)cc1` (centres undefined) here?
**A.** -8.62%

**Q.** With `COc1ccc(NC(=O)CSCc2ccc([N+](=O)[O-])cc2)cc1OC` as the compound, how does the inhibition read?
**A.** 6.35%

**Q.** For `COCCN(C(=O)C(C)N1C(=O)c2ccccc2C1=O)c1c(N)n(CC(C)C)c(=O)[nH]c1=O` (centres undefined), which inhibition is on record?
**A.** 2.19%

**Q.** Which inhibition does the source give for `CCCc1nn(C)c2c(=O)[nH]c(-c3cc(S(N)(=O)=O)ccc3OCC)nc12` here?
**A.** -1.76%

**Q.** Which inhibition does the source give for `CN(c1ccccc1)S(=O)(=O)c1cc(C(=O)Nc2nc3ccccc3[nH]2)ccc1Cl` here?
**A.** 78.9% (active)

**Q.** With `CC(C(=O)NCC1CCCCC1)N(C)Cc1cccc(Cl)c1` (centres undefined) as the compound, how does the inhibition read?
**A.** -0.37%

**Q.** With `CCOC(=O)c1cccc(NC(=O)CN(c2ccc(C)cc2)S(=O)(=O)c2c(C)noc2C)c1` as the compound, how does the inhibition read?
**A.** 57.7% (active)

**Q.** Which inhibition does the source give for `CCOC1CCCCC1NS(=O)(=O)c1ccc(Cl)cc1` (centres undefined) here?
**A.** 23.1%

**Q.** With `CC1(C)OC(=O)C2=C(C[C@@H](C3CCCCC3)O[C@@H]2c2ccc(Cl)cc2)O1` as the compound, how does the inhibition read?
**A.** -5.53%

**Q.** With `COc1cc(NC(=O)c2ccccc2NS(=O)(=O)c2ccc(Cl)s2)cc(OC)c1` as the compound, how does the inhibition read?
**A.** 72.6% (active)

**Q.** Which inhibition does the source give for `COc1cccc(-c2cc3nc(NCCOc4ccccc4Cl)n(C)c(=O)c3s2)c1` here?
**A.** 15.1%

**Q.** Which inhibition does the source give for `Cc1nc2nc(SCC(=O)c3ccccc3)[nH]c2cc1Br` here?
**A.** -4.34%

**Q.** With `OCC1(Cc2ccccc2C(F)(F)F)CCN(Cc2ccncc2)CC1` as the compound, how does the inhibition read?
**A.** 14.4%

**Q.** With `Cc1ccc(F)c(S(=O)(=O)NC(=O)C2(C)CCN2C(=O)c2ccco2)c1` (centres undefined) as the compound, how does the inhibition read?
**A.** 4.06%

**Q.** For `CC(=O)c1ccc(-c2cnc3c(NC=O)cc(-c4cccc(NS(C)(=O)=O)c4)cn23)cc1`, which inhibition is on record?
**A.** -8.7%

**Q.** With `CCOc1ccc(C(=O)Nc2ccc(CN3CCOCC3)cc2)cc1Cl` as the compound, how does the inhibition read?
**A.** -17.1%

**Q.** For `CCc1ccc(-n2c(SCc3cc(=O)n4cc(Br)ccc4n3)nc3[nH]ncc3c2=O)cc1`, which inhibition is on record?
**A.** 2.35%

**Q.** For `N/C(=N\OC(=O)Cc1ccc([N+](=O)[O-])cc1)c1ccccn1`, which inhibition is on record?
**A.** 69.1% (active)

**Q.** For `CN(C)Cc1ccc(F)cc1Sc1cc(Cl)ccc1Cl`, which inhibition is on record?
**A.** 5.28%

**Q.** For `O=C(/C=C/c1ccc(Cl)c([N+](=O)[O-])c1)c1ccc(O)cc1`, which inhibition is on record?
**A.** 84.1% (active)

**Q.** Which inhibition does the source give for `O=c1c2ccccc2ncn1/N=C/c1ccccc1` here?
**A.** 62.7% (active)

**Q.** With `COc1ccc(CNC(=O)c2cc(C(=O)C3CC3)c[nH]2)cc1` as the compound, how does the inhibition read?
**A.** -10.9%

**Q.** For `COC[C@@H]1NS(=O)(=O)c2ccc(Br)cc2O[C@H]1c1ccccc1`, which inhibition is on record?
**A.** 6.78%

**Q.** For `NS(=O)(=O)c1ccc(NC(=O)COC(=O)c2ccco2)cc1`, which inhibition is on record?
**A.** -4.93%

**Q.** With `Brc1ccc2ncnc(NCc3cccnc3)c2c1` as the compound, how does the inhibition read?
**A.** 62.2% (active)

**Q.** With `COc1ccc(Cl)cc1S(=O)(=O)N1CCC(O)(c2ccc(Cl)cc2)CC1` as the compound, how does the inhibition read?
**A.** -6.82%

**Q.** For `CC(=O)N1CCSc2ccc(S(=O)(=O)N3CCC(C)CC3)cc21`, which inhibition is on record?
**A.** 10.4%

**Q.** With `Cc1cc(SCC(=O)c2ccccc2)nc(SCC(=O)c2ccccc2)n1` as the compound, how does the inhibition read?
**A.** 53.9% (active)

**Q.** For `CNC[C@H]1OCc2cnnn2CCCC(=O)N([C@H](C)CO)C[C@@H]1C`, which inhibition is on record?
**A.** -13.2%

**Q.** With `COc1ccccc1C(=O)NC(=S)Nc1ccc(N2CCOCC2)cc1` as the compound, how does the inhibition read?
**A.** -34.2%

**Q.** Which inhibition does the source give for `CN(C)CCCNC(=O)c1cc(C(=O)Cc2ccc(Cl)cc2)c[nH]1` here?
**A.** 5.27%

**Q.** Which inhibition does the source give for `Brc1ccc2nc(-c3ccccc3)c(Cc3ccccc3)n2c1` here?
**A.** -30.1%

**Q.** Which inhibition does the source give for `CCCCNC(=O)OC1CC2CC1[C@H]1CCCCN1C2=O` (some centres undefined) here?
**A.** 7.93%

**Q.** With `CC1(C(=O)O)CCCN(C(=O)/C=C/c2ccccc2)C1` (centres undefined) as the compound, how does the inhibition read?
**A.** 3.38%

**Q.** With `Nc1nc(SCC(=O)N2CCN(S(=O)(=O)c3ccc(Cl)cc3)CC2)n[nH]1` as the compound, how does the inhibition read?
**A.** 4.55%

**Q.** For `O=S(=O)(c1ccccc1)N1CN(Cc2ccc(F)cc2)c2nc3ccccc3nc21`, which inhibition is on record?
**A.** 11%

**Q.** With `O=[N+]([O-])c1ccc(CN2CC(N3CCC(c4ccccc4)CC3)CS2(=O)=O)cc1` (centres undefined) as the compound, how does the inhibition read?
**A.** -12.9%

**Q.** With `O=C(c1ccc(F)cc1)n1c(=S)nc2ccccn21` as the compound, how does the inhibition read?
**A.** 78.2% (active)

**Q.** Which inhibition does the source give for `Cc1cc(S(=O)(=O)N2CCOCC2)ccc1OCC(=O)N1CCOCC1` here?
**A.** 3.41%

**Q.** With `CC(C)=CC(=O)Nc1nnc(-c2ccc(F)cc2)s1` as the compound, how does the inhibition read?
**A.** -55.7%

**Q.** Which inhibition does the source give for `Cc1cc(C)n2c(NCc3ccccc3)c(CC(C)C)nc2n1` here?
**A.** -7.32%
